Assay results from PubChem BioAssay AID1421 (Emory University Molecular Libraries Screening Center, 2008).
Among all 1,300 compounds or so, about 140 (11%) were called active. The rule behind the calls is not given here. A selection follows. Results with a measured potency or affinity are listed apart.

Target: Prostaglandin E2 receptor EP2 subtype (Homo sapiens) (UniProt P43116)
Test: compounds shifting PGE2 potency at EP2 – cell-based, human EP2, PGE2 EC50 shift, dose response (AID 1421)
Conditions: EP2-expressing cells, PGE2 EC50 shift by compound; at 20 µM

Sequence of Prostaglandin E2 receptor EP2 subtype (Homo sapiens) (P43116 whole entry, looked up): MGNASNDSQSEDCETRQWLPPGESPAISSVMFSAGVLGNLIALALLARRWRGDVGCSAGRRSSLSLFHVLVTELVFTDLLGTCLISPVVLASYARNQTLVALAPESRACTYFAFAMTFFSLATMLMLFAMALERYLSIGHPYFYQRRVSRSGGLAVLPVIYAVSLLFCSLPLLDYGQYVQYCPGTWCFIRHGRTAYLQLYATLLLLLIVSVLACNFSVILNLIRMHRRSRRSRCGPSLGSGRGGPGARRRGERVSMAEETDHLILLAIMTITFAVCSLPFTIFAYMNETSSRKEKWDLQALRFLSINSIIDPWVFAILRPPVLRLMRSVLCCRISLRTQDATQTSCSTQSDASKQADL

PGE2 EC50 with compound, inactive:
COC(=O)c1ccccc1NC(=O)C(C)Oc1ccccc1 (configuration not stated) 0.81 nM
c1ccc(Cc2nc3ccccc3n2Cc2ccccc2)cc1 0.31 nM
Cc1cccc(OCc2n[nH]c(=S)n2Cc2ccccc2)c1 0.47 nM
COCCn1c(SCC(=O)NCCc2ccccc2)nnc1-c1ccco1 0.68 nM
COc1ccc(C(=O)O)cc1NC(=S)NC(=O)c1ccc(-c2ccc(Cl)cc2)o1 462 nM
CC(C)n1c2ccccc2c2nnc(SCC(=O)Nc3ccccc3C(=O)O)nc21 1.63 nM
COc1ccc(C(=O)Nc2cc(C)nn2-c2nc3ccccc3[nH]2)c(OC)c1 0.24 nM
Cc1cc(C)n(-c2cc(-c3ccccc3)nc(C)n2)n1 0.22 nM
Cc1oc(-c2ccccc2)cc1C(=O)Nc1cccc(/C=C\C(=O)O)c1
c1cncc(-c2nc(N3CCOCC3)c3c4c(sc3n2)CCC4)c1 0.72 nM
Cc1ccc(C2CC(c3cccs3)=NN2C(=O)c2ccc(Br)o2)cc1 (configuration not stated) 0.31 nM
Cc1ccccc1NC(=S)N(Cc1ccco1)C(C)c1cccs1 (configuration not stated) 0.4 nM
Cc1ccc(Cl)cc1NC(=S)N(Cc1ccco1)C(C)c1cccs1 (configuration not stated) 0.26 nM
O=C(NCc1ccco1)c1ccc(=O)[nH]n1 0.48 nM
C/C(CCc1oc2ccccc2c1-c1ccc(C)o1)=N/O 0.47 nM
Cc1ccc(-c2cc3nn(-c4ccccc4)c(N)c3c(=O)o2)cc1 1.29 nM
Cc1ccc(N=Nc2c(N)[nH]n3c(=O)c4c(nc23)CCCC4)cc1 3.42 nM
O=C(O)COc1ccc2occ(C(=O)c3ccccc3)c2c1 0.37 nM
CCOc1nc(C)cc(C)c1S(=O)(=O)c1ccc(Cl)cc1 0.21 nM
CC(/C=C1\SC(=S)N(C(C(=O)O)C(C)C)C1=O)=C\c1ccccc1 (configuration not stated) 1.95 nM
COc1ccccc1CNC(=O)C1(c2ccc(Cl)cc2)CC1 0.43 nM
CCC(=O)N1CCN(c2nc(-c3ccccc3)c3c(c2C#N)CCCC3)CC1 0.31 nM
CCCCc1nc(N2CCOCC2)c(C#N)c2c1CCCC2 0.37 nM
CCOc1ccc(OCC)c(NC(=O)CN2CCN(c3cc(C)ccc3C)CC2)c1 0.45 nM
Cc1occc1-c1nnc(SCC(=O)Nc2ccccc2N2CCCCC2)n1C 1.17 nM
O=C(CNCc1ccccc1Cl)Nc1ccccc1N1CCCCC1 0.81 nM
O=C(Cc1c(F)cccc1Cl)Nc1ccccc1N1CCCCC1 0.53 nM
CC(C)(C)N(Cc1ccccc1)C(=O)c1ccc(Br)o1 0.51 nM
COC(=O)NC1(C(F)(F)F)C(=O)NC(C)=C1C(=O)OC (configuration not stated) 0.72 nM
CCOC(=O)C1=C(C)N(C)C(C)=C(C(=O)OCC)C1c1ccccc1 0.51 nM
CCOC(=O)N1CCC(=C2c3ccc(Cl)cc3CCc3cccnc32)CC1 0.38 nM
CC1CCN(c2nc(-c3ccncc3)nc3ccccc23)CC1 0.52 nM
Cc1nnc(SCC(=O)N2c3ccccc3C(C)(c3ccccc3)CC2(C)C)s1 (configuration not stated) 0.37 nM
O=C(c1ccc(Cl)cc1)c1oc2ccccc2c1CS(=O)c1ccc(Cl)cc1 (configuration not stated) 0.25 nM
O=C(COc1cccc2ccccc12)N1c2ccccc2CCc2ccccc21 0.35 nM
Clc1ccc(Cl)c(-c2ccc(/C=N/c3ncn[nH]3)o2)c1 2.61 nM
COc1ccccc1N(C(=O)NCc1ccccc1)C1=NCC(C)S1 (configuration not stated) 0.21 nM
CCn1c2ccc(OC)cc2c2nc3ccccc3nc21 0.85 nM
O=c1cc(N2CCCCC2)c(-c2ccccc2)nn1Cc1ccccc1Cl 0.4 nM
CC1=CC2C(C(C)C)CCC(C)(O)C2CC1 (configuration not stated) 0.83 nM
O=C(NCc1ccco1)C(c1cccs1)N(C(=O)Cc1cccs1)c1ccccc1 (configuration not stated) 0.44 nM
c1ccc(-c2noc(-c3cccc4ccccc34)n2)cc1 0.52 nM
COc1cc(-c2noc(-c3cccc(Cl)c3)n2)cc(OC)c1OC 0.47 nM
COc1ccc(CCN(Cc2nc(-c3ccccc3)no2)Cc2nc(-c3ccccc3)no2)cc1OC 0.49 nM
c1ccc(-c2noc(-c3ccccc3-c3ccccc3)n2)cc1 0.5 nM
COc1ccc(-c2noc(-c3ccccc3-c3ccccc3)n2)cc1OC 0.17 nM
Cc1ccc(-c2csc3ncnc(N4CCc5ccccc5C4)c23)cc1 0.42 nM
Cc1ccc(-c2nn3c(C)nnc3s2)cc1NCc1c(F)cccc1Cl 0.97 nM
CC(C)Sc1nc2sc3c(c2c2nnc(SCC(=O)NCc4ccco4)n12)CCCC3 0.83 nM
Cc1sc2ncnc(Sc3ccccc3C(=O)O)c2c1C 3.01 nM
COc1cccc(-c2nc(N3CC(C)CC(C)C3)c3ccccc3n2)c1O (configuration not stated) 0.13 nM
CCSc1nc2c(c(=O)[nH]c(=O)n2C)n1Cc1ccc(Cl)cc1 0.83 nM
C=CCOc1ccccc1CNc1cccc(F)c1 0.37 nM
CCOc1cccc(CNc2ccc(O)cc2)c1OCc1ccccc1Cl 0.8 nM
Cc1cc(SC(C)C(=O)O)nc2ccccc12 (configuration not stated) 1.16 nM
O=C(CSc1ncnc2c1oc1ccccc12)Nc1ccccc1F 1.24 nM
O=[N+]([O-])c1ccc(Cl)c2c1C1C=CCC1C(c1ccccn1)N2 (configuration not stated) 0.53 nM
CC(=O)N(c1cccc(Br)c1)C1C=CS(=O)(=O)C1 (configuration not stated) 0.92 nM
Cc1nnc(SCC(=O)NC2CCCCC2)n1C1CCCCC1 0.89 nM
CC(NC(c1ccccc1)c1ccccc1)C(=O)N1CCCc2ccccc21 (configuration not stated) 0.36 nM
Cc1ccc(C(=O)O)cc1NC(=S)NC(=O)c1ccc(-c2ccccc2)cc1 1.3 nM
O=C(COc1ccccc1)Nc1cc(C(F)(F)F)ccc1N1CCCC1 0.31 nM
